Source: PubChem BioAssay
This is a sample that favours compounds with a hit; in the whole collection about 1.3% have one here.
Apoferritin bind = qHTS Assay for Identification of Novel General Anesthetics; Ferritin light chain (Equus caballus), P02791; apoferritin/1-aminoanthracene competitive binding, fluorescence; Potency, µM (highest dose often 77.5 µM), for the others: at the top dose activity change, negative = displacement, most hits filed as inhibitors; 0.074% of 350,000 active; also: potency is read from the fitted curve at half-maximal effect; % is scaled to controls: 0 for no effect and ±100 for the full control effect; nearly all actives have a fitted effect of over 20% in size
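Horse-spleen apoferritin (10 uM) was mixed with 50% saturated 1-aminoanthracene in PBS, exposed to compounds for 10 min at room temperature, and read for fluorescence (ex 380 nm, em 535 nm). Competitive displacement was fitted with a four-parameter Hill equation.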
GALK inhibitor = qHTS Assay for Inhibitors of Human Galactokinase (GALK); 0.007% of 270,000 active; Purified GALK, Kinase-Glo residual ATP luminescence; AID 1868, 2009; P51570; Potency, µM (titrated, usually from 57.5 µM), inactives show at the top dose activity change, negative = inhibition, most hits filed as inhibitors; also: potency is read from the fitted curve at half-maximal effect; % is scaled to controls: 0 for no effect and ±100 for the full control effect
Target sequence (P51570 whole entry, looked up): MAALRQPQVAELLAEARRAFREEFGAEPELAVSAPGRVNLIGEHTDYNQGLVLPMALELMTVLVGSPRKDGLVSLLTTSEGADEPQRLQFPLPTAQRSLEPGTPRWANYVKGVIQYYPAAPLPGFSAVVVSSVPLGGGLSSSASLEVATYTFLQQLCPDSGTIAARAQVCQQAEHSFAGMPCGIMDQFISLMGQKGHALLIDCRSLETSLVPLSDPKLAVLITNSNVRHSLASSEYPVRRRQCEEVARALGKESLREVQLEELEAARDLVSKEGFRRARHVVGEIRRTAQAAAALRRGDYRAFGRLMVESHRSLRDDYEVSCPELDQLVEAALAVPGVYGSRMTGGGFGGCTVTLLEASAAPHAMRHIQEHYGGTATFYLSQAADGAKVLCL
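5 nM enzyme, 35 uM ATP, 100 uM galactose, 20 mM HEPES pH8.0, 5 mM MgCl2; 1 h RT; residual ATP by Kinase-Glo Plus luminescence, qHTS format.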
PKM2 activator = qHTS Assay for Activators of Human Muscle isoform 2 Pyruvate Kinase; purified PKM2, Kinase-Glo ATP luminescence, activation; response scale: 0% is enzyme alone, no compound; Potency, µM (titrated, usually from 57.5 µM), for inactives: at the highest dose activation, hits mostly activators; 0.34% of 260,000 active; also: potency is read from the fitted curve at half-maximal effect; % is scaled to controls: 0 for no effect and ±100 for the full control effect; nearly all actives have a fitted effect of over 55% in size
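Purified hPK-M2 (>95%) run at intermediate activity with 0.1 mM ADP and 0.5 mM PEP in 50 mM imidazole pH 7.2, KCl, MgCl2; 1 h room temperature. ATP formed read by Kinase-Glo luminescence; normalized to uninhibited and no-enzyme controls.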
mIDH1 inhibitor = qHTS for Inhibitors of mutant isocitrate dehydrogenase 1 (IDH1): qHTS | Isocitrate dehydrogenase [NADP] cytoplasmic (Homo sapiens), O75874 | IDH1-R132H enzyme, NADPH consumption, diaphorase/resazurin fluorescence | Potency, µM (highest dose often 76.6 µM), for the others: at the top dose activity change, negative = inhibition, usual class: inhibitors | 0.093% of 390,000 active | AID 602179, 2012; also: potency is read from the fitted curve at half-maximal effect; % is scaled to controls: 0 for no effect and ±100 for the full control effect; nearly all actives have a fitted effect of over 65% in size
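IDH1-R132H (0.5 ug/mL) preincubated 30 min with compound, then NADPH (0.016 mM) and alpha-KG (2 mM) added; 80 min at RT, pH 7.5. Remaining NADPH coupled via diaphorase/resazurin to fluorescence (540/590 nm); concentration-response curves normalized to no-enzyme control.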
TrxR1 substrate = qHTS Assay for Substrates of Mammalian Selenoprotein Thioredoxin Reductase 1 (TrxR1): qHTS; Thioredoxin reductase 1, cytoplasmic (Rattus norvegicus), O89049; purified TrxR1 substrate turnover, NADPH consumption readout; Potency, µM (series often up to 114 µM), without a hit: at the top dose activity change, negative = substrate turnover; 0.01% of 390,000 active; also: potency is read from the fitted curve at half-maximal effect; % is scaled to controls: 0 for no effect and ±100 for the full control effect; nearly all actives have a fitted effect of over 50% in size
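Rat TrxR1, dispensed at 90 nM, was prereduced with 400 uM NADPH (final) for 5 min at ~22 deg C, then incubated with compound 15 min before 400 uM selenite. A first-read NADPH fluorescence drop versus no-compound background flagged substrates.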
rTrxR1 inhibitor = qHTS Assay for Inhibitors of Mammalian Selenoprotein Thioredoxin Reductase 1 (TrxR1): qHTS; Thioredoxin reductase 1, cytoplasmic (Rattus norvegicus), O89049; 1% of 390,000 active; AID 588453, 2011; recombinant rTrxR1, NADPH fluorescence consumption, selenite substrate; Potency, µM (top dose mostly 114 µM), inactives show at the highest dose activity change, negative = inhibition, actives largely listed as inhibitors; also: potency is read from the fitted curve at half-maximal effect; % is scaled to controls: 0 for no effect and ±100 for the full control effect; nearly all actives have a fitted effect of over 65% in size
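Rat TrxR1 (90 nM in the dispensed reagent) was pre-reduced with 400 uM NADPH for 5 min at room temperature, then incubated with compound for 15 min. After 400 uM selenite was added, NADPH fluorescence (Ex 340/Em 450 nm) was followed for 8 min.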
Resorufin autofl = qHTS for Inhibitors of mutant isocitrate dehydrogenase 1 (IDH1): Cherrypicks Autofluorescence Interference | 750 tested, under 10 active | inhibition of signal, % at 51.2 µM | shares compounds with mIDH1 inhibitor | Resorufin detection reagent fluorescence interference, cell-free | AID 623980, 2012;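 also: 0% = wells with normal resorufin and full inhibition = wells lacking resorufin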
WT IDH1 inh = qHTS for Inhibitors of mutant isocitrate dehydrogenase 1 (IDH1): Cherrypicks in WT IDH1; Potency, µM (top dose mostly 115 µM), without a hit: at the top dose activity change, negative = inhibition, hits mostly inhibitors; WT IDH1 enzyme, NADPH diaphorase/resazurin fluorescence; AID 623995, 2012; 9% of 750 active; shares compounds with mIDH1 inhibitor;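 also: potency is read from the fitted curve at half-maximal effect; 0% = full WT IDH1 enzyme control and full inhibition = no enzyme wells; nearly all actives have a fitted effect of over 55% in size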
Target sequence (O75874 whole entry, looked up): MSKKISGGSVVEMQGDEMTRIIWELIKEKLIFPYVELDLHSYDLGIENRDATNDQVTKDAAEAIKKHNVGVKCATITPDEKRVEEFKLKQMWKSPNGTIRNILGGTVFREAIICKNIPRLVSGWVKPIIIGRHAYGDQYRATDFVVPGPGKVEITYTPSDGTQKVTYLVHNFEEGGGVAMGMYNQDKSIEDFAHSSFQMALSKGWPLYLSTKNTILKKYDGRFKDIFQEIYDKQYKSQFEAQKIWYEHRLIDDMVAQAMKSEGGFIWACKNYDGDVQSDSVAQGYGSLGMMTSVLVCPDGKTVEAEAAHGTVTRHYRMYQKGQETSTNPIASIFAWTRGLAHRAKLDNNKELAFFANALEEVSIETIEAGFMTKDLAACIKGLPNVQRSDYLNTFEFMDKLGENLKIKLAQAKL
IDH1 R132H conf = qHTS for Inhibitors of mutant isocitrate dehydrogenase 1 (IDH1): Confirmation of Cherrypicks | shares compounds with mIDH1 inhibitor | IDH1 R132H enzyme, NADPH diaphorase/resazurin fluorescence | Potency, µM (doses to about 76.6 µM), for the others: at the top dose activity change, negative = inhibition, most hits filed as inhibitors | 83% of 750 active; also: potency is read from the fitted curve at half-maximal effect; nearly all actives have a fitted effect of over 50% in size
Active calls of the source: *; ? = inconclusive; · = no result shown; [ ] = dose if it differs, or a comment. Calls follow the shape of the dose curve; as a rule, active = well fitted curve in the direction sought with a large enough effect; inconclusive = small, poorly fitted or top-dose-only effect, or another doubt; inactive = no such curve, though single readings can be large; an effect the other way counts as inactive or inconclusive.

SMILES	Apoferritin bind	GALK inhibitor	PKM2 activator	mIDH1 inhibitor	TrxR1 substrate	rTrxR1 inhibitor	Resorufin autofl	WT IDH1 inh	IDH1 R132H conf
CN1CCN(NC(=O)c2cc(-c3ccc(Cl)s3)nc3ccccc23)CC1	12.5%	7.7%	-3.0%	?	81.2%	-14.2%	-2.1	7.0%	-1.6%
CCOC(=O)c1c(NC(=O)COC(=O)c2ccccc2NC)sc(C(=O)N(C)C)c1C	0.7%	3.6%	-6.6%	11.7µM*	136.1%	37.0%	-4.2	9.7%	4.47µM*
CN(C)c1ccc(/C=C/c2ccnc3cc(Cl)ccc23)cc1	·	·	·	·	-2.6%[0.0914 µM]	-11.5%	·	·	·
COc1ccc(OCc2cn(CC(=O)c3ccc(O)cc3)nn2)cc1	·	·	·	-3.8%	-1.8%	-12.5%	·	·	·
CC(=O)c1cccc(N(C(=O)c2ccco2)C(C(=O)NC2CCCC2)c2ccccc2F)c1 (configuration not stated)	-23.6%	-2.2%	2.5%	23.3µM*	0.8%	-3.8%	-0.8	4.3%	11.2µM*
CCOc1ccccc1CNS(=O)(=O)c1cc2c(cc1C)NC(=O)CO2	?	·	·	12.6%	-1.3%[57.1 µM]	4.1%[57.1 µM]	·	·	·
COc1ccc(C(C(=O)NC2CCCC2)N(C(=O)c2snc(C(N)=O)c2N)c2cc(C)ccc2OC)cc1OC (configuration not stated)	-7.1%	5.3%	-3.2%	?	4.2%	-2.2%	5.0	3.6%	31.6µM*
CC(=O)c1cc(-c2ccccc2)n(CCC(=O)NC(C)c2ccccc2)c1C (configuration not stated)	-3.3%	·	·	-10.7%	3.6%[57.1 µM]	22.3%[57.1 µM]	·	·	·
CN(C)CCCN(C(=O)CCSc1ccccc1)c1nc2cc3c(cc2s1)OCO3	-21.3%	8.4%	-1.1%	8.2%	1.7%	?	·	·	·
O=C(NCCc1ccc(F)cc1)C(=O)NCC(c1cccs1)S(=O)(=O)c1ccccc1 (configuration not stated)	3.0%	·	·	0.7%	3.0%[57.1 µM]	-0.3%[57.1 µM]	·	·	·
O=C(c1ccc(Cl)cc1)N1CCC(c2nc3ccccc3o2)CC1	-5.6%	·	·	-16.4%	-4.2%	8.5%	·	·	·
COc1cc(C2c3c(-c4ccccc4O)n[nH]c3C(=O)N2CCO)ccc1OCc1ccccc1 (configuration not stated)	-8.3%	·	·	?	2.6%	16.1%	0.7	-5.3%	28.2µM*
O=C(NC1CCCC1)C(c1ccncc1)N(C(=O)c1csnn1)c1ccccc1 (configuration not stated)	2.6%	0.2%	·	-2.1%	3.5%[57.1 µM]	10.6%	·	·	·
CCCn1cc(S(=O)(=O)c2cc(C)ccc2C)c(=O)c2cc(F)c(N3CCCCCC3)cc21	5.7%	·	·	?	4.8%	11.3%	-5.2	-9.3%	15.8µM*
Cc1cccc(OCC(=O)Nc2ccccc2OCc2cc(=O)n3cc(C)ccc3n2)c1	-7.8%	·	·	20.3%	-2.9%[57.1 µM]	6.2%[57.1 µM]	·	·	·
COc1cc(C2C(C#N)=C(N)N(c3sc4c(c3C#N)CCCC4)C3=C2C(=O)CC(C)(C)C3)cc(OC)c1OC (configuration not stated)	-15.5%	4.5%	1.2%	?	-6.5%	-10.5%	5.7	7.3%	7.94µM*
CCCn1c(C2CCCN2c2nc(-c3cccc(Br)c3)cs2)nc2ccccc21 (configuration not stated)	-20.8%	·	-0.1%	?	-0.6%[57.1 µM]	14.0%[57.1 µM]	5.0	-3.0%	25.1µM*
CCCN(C(=O)c1c(C)oc2ncn(CC(C)C)c(=O)c12)c1ccccc1C	-16.0%	·	·	0.0%	10.7%	27.6%	·	·	·
COc1ccc(-c2cc3nc(C4CCN(C(=O)OC(C)(C)C)CC4)c(C(=O)O)cn3n2)cc1	9.1%	1.2%	0.4%	20.7µM*	15.1%	2.4%	-5.5	79.4µM*	15.8µM*
Cc1ccc(CNC(=O)CS(=O)Cc2nc(-c3cccs3)oc2C)cc1 (configuration not stated)	-20.8%	0.5%	12.7%	-1.1%	6.4%[57.1 µM]	?	·	·	·
CCOC(=O)c1cc(S(=O)(=O)N2CCN(c3ccc(C)cc3C)CC2)[nH]n1	-0.5%	·	·	-10.5%	3.1%[57.1 µM]	19.8%[57.1 µM]	·	·	·
CCN(CC)C(=O)c1ccc(Oc2ccc([N+](=O)[O-])cc2Cl)cc1	?	3.5%	3.2%	7.0%	2.8%[57.1 µM]	29.9%[57.1 µM]	·	·	·
CCOC(=O)C1=C(C)N(c2ccc(OC)cc2)C(=O)/C1=C\c1cccs1	-6.0%	2.8%	-5.2%	-5.9%	-4.7%	-5.4%	·	·	·
COc1cc(Cl)cc(C(c2c(C(=O)O)[nH]c3ccccc23)c2c(C(=O)O)[nH]c3ccccc23)c1O	-1.2%	-6.5%	-7.2%	-3.7%	-4.1%	?	·	·	·
Cc1ccc(-c2cc(C(=O)NCc3cccnc3)no2)cc1	-1.7%	1.3%	2.3%	-0.4%	2.7%	8.6%	·	·	·
Cc1cc(C)cc(N(C(=O)Cc2cccs2)C(C(=O)NC2CCCCC2)c2ccccn2)c1 (configuration not stated)	-14.5%	·	-0.9%	?	-5.2%	0.9%	2.6	10.1%	14.1µM*
